The values that follow come from the OligoGym collection.
Note: reference of the scale not given here.

The target of the first experiment is HIST1H4B. Description: pooled miR-30 sensor sort-seq; sequence = guide strand. The settings on record: shRNA.
Take AATCAAACCGGAAATTCGCTTA: the sensor-assay potency score (higher = more potent) amounted to 0.0174.
With AACACCTTGAGAACGCCACGAG, the sensor-assay potency score (higher = more potent) was -0.445.
On the same count and under the same terms, for TTGGATGTTATCCCGCAGCACT the value was -1.27; for TCCTTGACGCTTGAGCGCGTAA, -1.7.
In turn, TAAACCACATCCATGGCAGTGA had a sensor-assay potency score (higher = more potent) of 0.196.
The same measure, in the same setting: under TATCCCGCAGCACTTTTCGGTG stands -1.57.
Still for that read-out and setting: for TGACAGTCTTGCGCTTGGCGTG the value was -1.49.
The same measure, in the same setting: under TTTGGTGATGCCTTGGATGTTA stands 0.361; under TTATCCCGCAGCACTTTTCGGT, -0.874.
Regarding TCTCCTCATAAATCAAACCGGA, the sensor-assay potency score (higher = more potent) was -1.02.
Same read-out and setting: for ATCCATGGCAGTGACAGTCTTG the value was -0.826; for TACCCAAACCTTTACCGCCTTT, -0.866.

In the next experiment the target is HIST1H4G. The experiment is described as above. The settings on record: shRNA.
Regarding AACACCTTGAACACCCGGCGGG, the sensor-assay potency score (higher = more potent) was -0.571.
Turning to AATATTATCGCTCAGTACCTTG, the sensor-assay potency score (higher = more potent) was -1.22.
ATTATCGCTCAGTACCTTGCGA: the sensor-assay potency score (higher = more potent) is -0.081.
As to TTTGAGCACGTAGACCACGGCC, the sensor-assay potency score (higher = more potent) was -0.756.
On the same count and under the same terms, for AGGAACACCTTGAACACCCGGC the value was -0.945; for TACCAGATCACATTTTCCAGGA, -0.129.
Same read-out and setting: under ACATTTTCCAGGAACACCTTGA stands -0.0469; under TATCGCTCAGTACCTTGCGATG, -1.74.
Still for that read-out and setting: for ATATTATCGCTCAGTACCTTGC the value was -0.774; for TTATCGCTCAGTACCTTGCGAT, -0.526.
Take TTGAGCACGTAGACCACGGCCA: the sensor-assay potency score (higher = more potent) was -0.24.
Same read-out and setting: under ACACCTTGAACACCCGGCGGGT stands -1.05.

For another experiment, the target named is HIST2H2AB. Described as above. The settings on record: shRNA.
On to ACTTGTTGAGCTCTTCGTCATT, for which the sensor-assay potency score (higher = more potent) is -1.57.
Same read-out and setting: for TCTTCGTCATTCCTCACGGCTA the value was -1.31; for TAACTTGTTGAGCTCTTCGTCA, -0.534.
Same read-out and setting: under GTAACTTGTTGAGCTCTTCGTC stands -0.977.
Same read-out and setting: for TGACTCTCCGTTTTCTTGGGCA the value was 0.0701; for TTGAGCTCTTCGTCATTCCTCA, 0.203; for TGGATATTGGGCAAGACGCCGC, -1.14.
Consider TTTTCTTGGGCAACAGGACAGC, for which the sensor-assay potency score (higher = more potent) is -1.07.
The same measure, in the same setting: for TTCGTCATTCCTCACGGCTAGT the value was -0.686; for AACTTGTTGAGCTCTTCGTCAT, -0.274.
Still for that read-out and setting: for TTGGGCAACAGGACAGCCTGGA the value was 0.319; for TTGTGACTCTCCGTTTTCTTGG, -0.765.
